The record followed here is the antibiotic and cytotoxicity screens of Wong et al. (2023).

SMILES strings stand for the structures. Screen size: about 39,000 compounds; about 3,300 (8.5%) were called active. This is one part of a sample in which actives are shown more often than they occur.

The assay relates to HepG2. Nature of the assay: cytotoxicity call (relative viability < 0.9). Particulars: 10 µM.
Regarding `Cc1cc(C(=O)NCc2cc3n(n2)CCN(S(C)(=O)=O)C3)nc(C)n1`, the cytotoxicity call was “inactive”.

Consider `COc1ccc2c3c([nH]c2c1)[C@@H](CO)N(CC1CCCC1)C[C@]13CCN(CC1)C(=O)Nc1cccc(c1)F`, for which the cytotoxicity call was “inactive”. Next, `COc1ccc(NC(=O)N(C)C[C@H]2OCCCC[C@H](C)Oc3ccc(NC(=O)NC4CCCCC4)cc3C(=O)N([C@H](C)CO)C[C@@H]2C)cc1`: “inactive”; `C[C@@H]1CCCCO[C@H](CN(C)C(=O)Cc2ccccc2)[C@@H](C)CN([C@@H](C)CO)C(=O)c2cc(NC(=O)CCC(F)(F)F)ccc2O1`: “inactive”.

Turning to `C[C@@H]1CCCCO[C@@H](CN(C)C(=O)c2ccncc2)[C@H](C)CN([C@@H](C)CO)C(=O)c2cc(NS(C)(=O)=O)ccc2O1`, the cytotoxicity call was “inactive”. In the case of `C[C@@H]1CCCCO[C@H](CN(C)C(=O)Cc2ccccc2)[C@H](C)CN([C@H](C)CO)C(=O)c2cc(NS(=O)(=O)c3ccc(F)cc3)ccc2O1`, the cytotoxicity call is “inactive”. The result for `CC1(C)CC(=O)c2c(C(F)(F)F)nn(-c3ccc(C(N)=O)c(N[C@H]4CC[C@H](OC(=O)CN)CC4)c3)c2C1` reads “active”. Next, `COc1ccc(/C=C/CN2CCC(C(=O)N[C@@H](c3ccc(F)cc3)c3ccc4ccccc4n3)CC2)cc1`: “active”. `C[C@H]1CN([C@@H](C)CO)C(=O)Cc2cc(NC(=O)NC3CCCCC3)ccc2O[C@H]1CN(C)Cc1ccc(-c2ccccc2)cc1`: the cytotoxicity call is “inactive”. Next, `C[C@H]1CCCCO[C@H](CN(C)CC2CCCCC2)[C@@H](C)CN([C@@H](C)CO)C(=O)c2cc(NC(=O)NC3CCCCC3)ccc2O1`: “active”; `COc1ccc(O)c(N)c1`: “active”; `O=C(CN1CCOCC1)NCC[C@H]1CC[C@@H](NC(=O)Cc2ccccn2)[C@@H](CO)O1`: “inactive”. Next, `CN1CCN(C(=O)C[C@@H]2CC[C@H]3[C@@H](COC[C@@H](O)CN3Cc3ccc(Oc4ccccc4)cc3)O2)CC1`: “inactive”. The result for `Cc1ccc(S(=O)(=O)N(C)C[C@H]2Oc3ccc(NC(=O)CCN4CCOCC4)cc3CC(=O)N([C@H](C)CO)C[C@@H]2C)cc1` reads “inactive”. As to `C[C@@H]1CCCCO[C@@H](CN(C)CC2CCCCC2)[C@@H](C)CN([C@@H](C)CO)C(=O)c2cc(NC(=O)NC3CCCCC3)ccc2O1`, the cytotoxicity call is “inactive”. Next, `COc1cccc(S(=O)(=O)N(C)C[C@@H]2Oc3cc(C#CCC(C)C)ccc3S(=O)(=O)N([C@@H](C)CO)C[C@@H]2C)c1`: “inactive”. Next, `Cc1ccc2nc(-c3ccco3)[nH]c2c1`: “inactive”; `COC(=O)[C@H]1[C@H](CO)[C@H]2Cn3c(cccc3=O)[C@H]2N1C(=O)C1CC1`: “inactive”.
